Hits are enriched below; roughly 2.7% of the tested compounds scored in any of these assays.
PAFAH2 inh: PAFAH2 (human) inhibition | inhibition, % at 3.39 µM | recombinant PAFAH2, FP-rhodamine activity probe, fluorescence polarization | Q99487 | 0.99% of 340,000 active;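 active = inhibition above the mean over all tested compounds plus 3 SD, cut at about 30% in these data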;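 note: inhibitors block probe labeling of enzyme so polarization drops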
PAFAH1B2 FP inh: inhibitors of human PAFAH1B2; inhibition, % at 3.39 µM; P68402; 1.2% of 340,000 active; recombinant PAFAH1B2, FP-rhodamine activity probe, fluorescence polarization;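 active = inhibition above the mean of all tested compounds plus 3 SD, cut at about 24% in these data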
Target sequence (P68402 whole entry, looked up): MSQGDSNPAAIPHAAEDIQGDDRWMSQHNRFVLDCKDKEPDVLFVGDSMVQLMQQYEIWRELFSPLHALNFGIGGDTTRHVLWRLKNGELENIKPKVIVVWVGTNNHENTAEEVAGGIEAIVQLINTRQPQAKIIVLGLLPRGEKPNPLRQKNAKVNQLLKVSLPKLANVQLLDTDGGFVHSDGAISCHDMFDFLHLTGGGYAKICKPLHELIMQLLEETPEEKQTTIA
PAFAH1B3 inh: blocks human PAF acetylhydrolase 1B catalytic subunit 3. 0.28% of 340,000 active. Q15102. AID 492972. inhibition, % at 3.39 µM. recombinant PAFAH1B3, FP-rhodamine probe, fluorescence polarization;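 active = inhibition above the screen-wide average of all tested compounds plus 3 SD, cut at about 25% in these data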
Target sequence (Q15102 whole entry, looked up): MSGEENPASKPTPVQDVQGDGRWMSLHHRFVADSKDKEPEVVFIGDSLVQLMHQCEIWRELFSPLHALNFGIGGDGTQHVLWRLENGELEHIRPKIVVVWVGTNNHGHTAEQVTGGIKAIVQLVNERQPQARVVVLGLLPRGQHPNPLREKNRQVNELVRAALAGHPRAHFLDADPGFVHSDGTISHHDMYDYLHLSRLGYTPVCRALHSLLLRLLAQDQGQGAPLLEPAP
TCR-CD3 inh: human TCR-CD3 binding inhibition. TAMRA-labeled TCR probe fluorescence, biochemical. inhibition, % at 9.4 µM. 0.37% of 360,000 active. AID 651800;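 note: recombinant mutant TCR 2C K166C tagged with TAMRA read by polarization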
pPAFAH inh: inhibitors of human plasma PAF acetylhydrolase (pPAFAH). inhibition, % at 3.39 µM. recombinant pPAFAH, FP-rhodamine probe fluorescence polarization. Q13093. 1.5% of 330,000 active;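 active = inhibition above the mean inhibition across the screen plus 3 SD, cut at about 25% in these data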;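 note: inhibitors block binding of the rhodamine activity-based probe so polarization drops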
pPAFAH FP conf: pPAFAH (human) inhibition, confirmed; shares compounds with pPAFAH inh; recombinant pPAFAH, FP-Rh probe fluorescence polarization; inhibition, % at 3.39 µM; 72% of 2,300 active; AID 463230;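 active = mean inhibition of the triplicate above the hit cutoff set for the earlier primary screen, cut at about 25% in these data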
PAFAH2 confirm: confirmation of human PAFAH2 inhibitors; recombinant PAFAH2, FP-rhodamine activity probe, fluorescence polarization; shares compounds with PAFAH2 inh; AID 493030; 65% of 2,300 active; inhibition, % at 3.39 µM;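 active = mean inhibition over three repeats above a set limit taken from the earlier primary screen, cut at about 30% in these data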;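 note: inhibitor blocks binding of rhodamine activity probe so polarization falls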
BSA probe FL: interferes with TAMRA-BSA probe, flagging TCR-CD3 hits; TAMRA-labeled BSA probe fluorescence counterscreen; shares compounds with TCR-CD3 inh; inhibition, % at 9.4 µM; 10% of 1,200 active; in the data active = inhibition above about 23%
TCR-CD3 conf: TCR-CD3 interaction inhibition, confirmation; inhibition, % at 9.4 µM; 48% of 1,200 active; AID 652036; TAMRA-labeled TCR probe fluorescence binding assay; shares compounds with TCR-CD3 inh
Hits are given with their value. Cut-off read from the data, not from the text of the source, unless noted: active = inhibition above about 19%; inactive = the rest.

For COc1ccccc1N1C(=O)NC(=O)/C(=C/c2ccc([N+](=O)[O-])s2)C1=O the results were TCR-CD3 inh inactive, pPAFAH inh 51 and pPAFAH FP conf 42.
`CCn1nc(/C=C/c2ccccc2)nc2c(=O)n(C)c(=O)nc1-2` gave TCR-CD3 inh inactive.
Cc1ccc(C(=O)COC(=O)Cc2ccccc2)cc1 was read as PAFAH2 inh inactive, PAFAH1B2 FP inh inactive, PAFAH1B3 inh inactive, TCR-CD3 inh inactive and pPAFAH inh inactive.
For NS(=O)(=O)c1nc[nH]c1[N+](=O)[O-] the results were PAFAH2 inh inactive, PAFAH1B2 FP inh inactive, PAFAH1B3 inh inactive and TCR-CD3 inh inactive.
For O=C(COC(=O)c1ccc(O)cc1)Nc1ccc(Cl)cc1C(=O)c1ccccc1 the results were PAFAH2 inh 63, PAFAH1B2 FP inh inactive, PAFAH1B3 inh inactive, TCR-CD3 inh inactive, pPAFAH inh inactive and PAFAH2 confirm 61.
`O=C(c1ccc2c(c1)ncn2C1CCCCCC1)N1CCC2(CC1)OCCO2` gave PAFAH2 inh inactive, PAFAH1B2 FP inh inactive, PAFAH1B3 inh inactive, TCR-CD3 inh inactive and pPAFAH inh inactive.
O=C1c2ccccc2-n2nnc(-c3ccccc3)c2C2c3ccccc3CCN12 (stereo not drawn) was read as TCR-CD3 inh inactive.
Screening CC(=O)NCC1=C(c2cccc3ccccc23)C[C@@H]2CC[C@H]1N2Cc1ccco1 returned TCR-CD3 inh inactive.
CCOC(=O)c1c(-n2c(C)cc(/C=C3/C(=O)NC(=O)N(CC)C3=O)c2C)sc2c1CCCC2 was read as PAFAH2 inh inactive, PAFAH1B2 FP inh inactive, PAFAH1B3 inh inactive, TCR-CD3 inh inactive and pPAFAH inh inactive.
Screening CC(=O)Nc1ccc(C(=O)OCC(=O)Nc2ccc(Cl)cc2C(=O)c2ccccc2)cc1 returned PAFAH2 inh 69, PAFAH1B2 FP inh inactive, PAFAH1B3 inh inactive, TCR-CD3 inh inactive, pPAFAH inh inactive and PAFAH2 confirm 73.
For CC/C(=N\NC(=O)Nc1ccccc1)c1c(O)n(Cc2ccccc2)c(=O)[nH]c1=O the results were TCR-CD3 inh inactive and pPAFAH inh inactive.
CC(=O)c1ccc2c(c1)C1C(Cl)C(Sc3ccccc3[N+](=O)[O-])CC1C(C(=O)O)N2 (stereo not drawn) was read as PAFAH2 inh 42, PAFAH1B2 FP inh inactive, PAFAH1B3 inh 31, TCR-CD3 inh 28, pPAFAH inh 54, pPAFAH FP conf 27, BSA probe FL inactive and TCR-CD3 conf inactive.
For CN(C)[C@@H]1C(=O)C(C(N)=O)=C(O)[C@@]2(O)C(=O)C3=C(O)c4c(O)cccc4[C@@](C)(O)[C@H]3[C@H](O)[C@@H]12 the results were PAFAH2 inh 64, PAFAH1B2 FP inh 35, PAFAH1B3 inh 57, TCR-CD3 inh 45, pPAFAH inh 82, pPAFAH FP conf 75, BSA probe FL inactive and TCR-CD3 conf 27.
`COc1ccc(N2C(=O)NC(=O)/C(=C/c3ccc([N+](=O)[O-])s3)C2=O)cc1` gave TCR-CD3 inh inactive, pPAFAH inh 44 and pPAFAH FP conf 47.
Screening CC(C)[C@@]1(NC(=O)[C@@H]2C[C@@H]3c4cccc5[nH]cc(c45)C[C@H]3N(C)C2)O[C@@]2(O)[C@@H]3CCCN3C(=O)[C@H](Cc3ccccc3)N2C1=O returned PAFAH2 inh inactive, PAFAH1B2 FP inh inactive, PAFAH1B3 inh inactive, TCR-CD3 inh inactive and pPAFAH inh inactive.
For COc1ccc(NC(=O)N2C[C@@H]3C[C@@H](C2)c2cccc(=O)n2C3)c(OC)c1 the results were PAFAH2 inh inactive, PAFAH1B2 FP inh inactive, PAFAH1B3 inh inactive, TCR-CD3 inh inactive and pPAFAH inh inactive.
CN1C(=O)/C(=C/c2cccn2-c2ccc3ccccc3c2)C(=O)NC1=S was read as PAFAH2 inh 39, PAFAH1B2 FP inh 39, PAFAH1B3 inh inactive, TCR-CD3 inh inactive, pPAFAH inh 39 and pPAFAH FP conf inactive.
Screening CCOc1ccccc1-n1c(O)c(C=Nc2ccc(N(CC)CC)cc2)c(=O)[nH]c1=O returned PAFAH2 inh inactive, PAFAH1B2 FP inh inactive, PAFAH1B3 inh inactive, TCR-CD3 inh 24, pPAFAH inh 44, pPAFAH FP conf inactive, BSA probe FL inactive and TCR-CD3 conf inactive.
Screening CC1CCCN(c2ccc(C(=O)N3CCC4(CC3)OCCO4)cc2[N+](=O)[O-])C1 (stereo not drawn) returned PAFAH2 inh inactive, PAFAH1B2 FP inh inactive, PAFAH1B3 inh inactive, TCR-CD3 inh inactive, pPAFAH inh 45 and pPAFAH FP conf 59.
Screening Cc1ccc(OC(=O)N(C)C[C@H]2OCc3cnnn3CCCC(=O)N([C@@H](C)CO)C[C@H]2C)cc1 returned TCR-CD3 inh inactive.
`CC(C)N1C(=O)/C(=C/C=C/c2ccco2)C(=O)N(Cc2ccco2)C1=O` gave PAFAH2 inh inactive, PAFAH1B2 FP inh inactive, PAFAH1B3 inh inactive, TCR-CD3 inh inactive, pPAFAH inh 38 and pPAFAH FP conf inactive.
For COc1c(C)cc(C(=O)C2CCCN(Cc3cccc(C)n3)C2)cc1C (stereo not drawn) the results were PAFAH2 inh inactive, PAFAH1B2 FP inh inactive, PAFAH1B3 inh inactive, TCR-CD3 inh inactive and pPAFAH inh inactive.
`CC(C)OC(=O)c1c(N)n(CC2CCCO2)c2nc3ccccc3nc12` (stereo not drawn) gave PAFAH2 inh inactive, PAFAH1B2 FP inh inactive, PAFAH1B3 inh inactive, TCR-CD3 inh inactive and pPAFAH inh inactive.
COc1ccc(N2C(=O)NC(=O)/C(=C\c3ccc([N+](=O)[O-])s3)C2=O)cc1 was read as PAFAH2 inh inactive, PAFAH1B2 FP inh inactive, PAFAH1B3 inh inactive, TCR-CD3 inh inactive, pPAFAH inh 38 and pPAFAH FP conf 35.
`Clc1ccc([C@H]2CC3CCC2N3)cn1` (stereo partly drawn) gave TCR-CD3 inh inactive.
`O=c1[nH]c(=S)n(-c2ccc(Cl)cc2)c(O)c1C=Nc1ccc(N2CCOCC2)cc1` gave PAFAH2 inh inactive, PAFAH1B2 FP inh inactive, PAFAH1B3 inh inactive, TCR-CD3 inh inactive, pPAFAH inh 43 and pPAFAH FP conf inactive.
CN1OC[C@@H]2CN3C4(C[C@@H]21)c1ccccc1C3(c1ccccc1)c1ccccc14 was read as TCR-CD3 inh inactive.

From PubChem
